Assay [1] is described as follows: qHTS assay for small molecules that induce genotoxicity in human embryonic kidney cells expressing luciferase-tagged ATAD5 (AID 651632). Further: nearly all actives have a fitted effect of over 15% in size. Further: potency means the concentration at half of the fitted maximal effect. The method in brief:
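Luminescent reporter readout, HEK293T ATAD5-luc line: 16 hr drug exposure (37C, 5% CO2) followed by Amplite, 30 min RT.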

The nature of assay [2]: qHTS assay for small molecules that induce genotoxicity in human embryonic kidney cells expressing luciferase-tagged ATAD5 - cell viability (AID 651634; calls by dose curve; further: nearly all actives have a fitted effect of over 25% in size; further: potency means the concentration at half of the fitted maximal effect). The method in brief:
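Viability read: CellTiter-Fluor fluorescence, 30 min at 37C. Cells: HEK293T, luciferase-tagged ATAD5. Exposure: 15.5 hr, 37C, 5% CO2, compound or DMSO vehicle.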

Assay [3] can be described thus: qHTS assay to test for compound auto fluorescence at 590 nm (red) in HepG2 cells (AID 720674). An outline of the steps:
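HepG2 cells, 2,000 per well in MEM with 10% FBS, attached overnight at 37 C, then got 23 nL compound or DMSO. After 1 hr at 37 C, 5% CO2, red fluorescence was read at 540/590 nm against Rose Bengal sodium as reference.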

Assay [4] can be described thus: qHTS assay to test for compound auto fluorescence at 535 nm (green) in HepG2 cells (AID 720675).
Assay [5] in a line: qHTS assay to test for compound auto fluorescence at 590 nm (red) in HEK293 cells (AID 720679). An outline of the steps: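 We plated HEK293 cells in 10% dialyzed FBS medium, let them adhere for 4-5 hr, then added 23 nL compound. Overnight at 37C and 5% CO2 preceded fluorescence measurement at 540/590nm.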
Assay [6] is described as follows: qHTS assay for small molecule disruptors of the mitochondrial membrane potential - cell viability (AID 720634; calls by dose curve;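 further: human HepG2 liver cancer cells; series mostly up to about 83 µM; nearly all actives have a fitted effect of over 20% in size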). An outline of the steps: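 HepG2, 1 hr compound, 37 C. ATP luminescence via CellTiter-Glo, 30 min RT, same well as m-MPI.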
Assay [7] can be described thus: qHTS assay for small molecule disruptors of the mitochondrial membrane potential (AID 720635). Further: potency means the concentration at half of the fitted maximal effect. The method in brief: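 HepG2 cells exposed to compound 1 hr at 37C, then Mito-MPS dye 30 min. Ratio read of aggregate (540/590 nm) versus monomer (490/535 nm) fluorescence.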
Assay [8] is described as follows: qHTS assay to test for compound auto fluorescence at 460 nm (blue) in HEK293 cells (AID 720678). The method in brief:
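Triamterene serves as the blue fluorophore standard. Compound signal at 405/460 nm is read in HEK293 wells (2,000 cells, 10% dialyzed FBS) after overnight treatment at 37C.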

A short description of assay [9]: qHTS assay for small molecule agonists of the p53 signaling pathway - cell viability (AID 651633; calls by dose curve; further: nearly all actives have a fitted effect of over 30% in size; further: potency means the concentration at half of the fitted maximal effect). The method in brief:
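p53RE-bla cells were treated with compound for 16 hours at 37 C. Cytotoxicity was then measured as CellTiter-Glo luminescence after 30 min at room temperature.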

Records with an inconclusive call do not appear. More than one record can exist for a structure, and the calls need not agree. Calls of active or inactive are those of the source. Unless noted, the call rests on the fitted dose curve; in most records, active means well fitted curve in the direction sought with a large enough effect in the repeat runs; inconclusive means weak or mixed curves; inactive means no such curve, though single readings can be large; an effect the other way counts as inactive or inconclusive.
On the % scale 0 is the no-effect control and ±100 the full control effect.

`O=C(Nc1ccccc1)Nc1ccccc1`: the Potency result in assay [1] and in assay [2] was “inactive” throughout. The compound was called inactive in [3], in [4] and in [5].
Regarding `Cc1ccc(Nc2nccc(N(C)c3ccc4c(C)n(C)nc4c3)n2)cc1S(N)(=O)=O`, the Potency result in assay [1], in [6] and in assay [8] was “inactive” in each case. Besides, the Potency in [2] was 26.6 µM (active); in assay [7], 0.75 µM (active). In addition, the compound was classed as inactive in assay [3], in [4] and in [5].
In the case of `Cc1nccn1-c1ccc(Sc2cccc(C3(C(N)=O)CCOCC3)c2)cc1`, the Potency result in assay [9], in assay [2], in assay [6] and in assay [8] was “inactive” throughout. For the same compound, the call in assay [3] and in assay [5] was inactive.
`O=C(CCCN1CCN(c2ccc(F)cc2)CC1)NC1c2ccccc2CSc2ccccc21` (stereo unspecified): the Potency entry in assay [1], in [6] and in [8] was “inactive” throughout. The outcome in [3], in assay [4] and in assay [5] was inactive.
For the compound `CC1=C(/C=C/C(C)=C\C=C\C(C)=C\C(=O)O)C(C)(C)CCC1`, the Potency result in assay [1], in [2] and in assay [6] was “inactive” each time. Besides, the compound was called inactive in assay [3], in assay [4] and in [5].
For the compound `CCc1nn(CCCN2CCN(c3cccc(Cl)c3)CC2)c(=O)n1CCOc1ccccc1`, the Potency entry in assay [1], in [6] and in assay [8] was “inactive” in each case. Also, the Potency in assay [9] was 26.6 µM (active) and inactive. Further, the compound was classed as inactive in assay [3], in assay [4] and in assay [5].
Turning to `CC(=O)OCC(=O)[C@@]12OC(C)(C)O[C@@H]1C[C@H]1[C@@H]3C[C@H](F)C4=CC(=O)C=C[C@]4(C)[C@@]3(F)[C@@H](O)C[C@@]12C`, the Potency entry in assay [9], in assay [2] and in assay [7] was “inactive” each time. Moreover, the fluorescence, relative to Rose Bengal in assay [3] is 0.821% [at 18.6 µM] (inactive). In addition, the fluorescence, % of fluorescein control in [4] is -0.0438% [at 18.6 µM] (inactive). Besides, in assay [8], the fluorescence, % of triamterene is -0.188% [at 18.6 µM] (inactive). Besides, the fluorescence, % of fluorescent control in assay [5] is 0.156% [at 18.6 µM] (inactive).
As to `Nc1ccc(Cl)cc1[N+](=O)[O-]`, the Potency result in [1], in assay [6] and in [8] was “inactive” in each case. Also, the Potency in assay [7] is 53.9 µM (active). Further, the compound was classed as inactive in assay [3], in assay [4] and in assay [5].
As for `Cc1ccc(S(=O)(=O)NC2CCCCC2)cc1`, the Potency entry in assay [1] and in [8] was “inactive” each time. Further, the compound was called inactive in assay [3], in assay [4] and in assay [5].
Consider `CC(C)c1nnc2ccc(-c3ocnc3-c3cc(F)ccc3F)cn12`, for which the Potency entry in assay [9] and in assay [8] was “inactive” in each case. The result in assay [3], in [4] and in assay [5] was inactive.
Regarding `c1cc[c]([Bi]([c]2ccccc2)[c]2ccccc2)cc1`, the Potency entry in assay [1], in [2] and in assay [8] was “inactive” in each case. Moreover, the outcome in assay [3], in assay [4] and in assay [5] was inactive.
Turning to `CCCc1c(OCCCOc2ccc(OCC(=O)O)cc2)ccc(C(C)=O)c1O`, in assay [1], the Potency entry is “inactive”. The call in assay [3], in assay [4] and in [5] was inactive.
As to `CC(=O)Oc1ccc2c(c1)CC[C@@H]1[C@@H]2CC[C@]2(C)[C@@H](O)CC[C@@H]12`, the Potency entry in assay [1], in assay [2] and in [8] was “inactive” throughout. The Potency in assay [7] was 8.41 µM (active). Moreover, the compound was classed as inactive in assay [3] and in assay [5].
`CCCCCCCCCCCCCCC[C@H](O)[C@@H](N)CO`: the Potency result in assay [1], in assay [2] and in assay [6] was “inactive” throughout. The compound was called inactive in assay [3], in [4] and in assay [5].
With `Cc1cc2nc3ccc(=[N+](C)C)cc-3sc2cc1N`, the Potency result in assay [1] and in assay [8] was “inactive” each time. Further, the results for the Potency in assay [9] and in assay [7] were 7.5 µM (active) and 3.76 µM (active), respectively. Moreover, the call in [3], in assay [4] and in assay [5] was inactive.
As for `CCc1cccc(N(C)C(N)=Nc2cccc3ccccc23)c1`, the Potency result in [9], in assay [2], in assay [6], in assay [7] and in assay [8] was “inactive” throughout. The outcome in assay [3] and in [5] was inactive.
`Oc1ccc(Nc2ccccc2)cc1`: the Potency result in [1], in assay [9] and in assay [6] was “inactive” in each case. The Potency in assay [7] was 54.5 µM (active). Further, the outcome in assay [3] and in assay [5] was inactive.
Turning to `CSc1ccc(Oc2ccc(S(N)(=O)=O)cc2CN(C)C)cc1C`, the Potency result in assay [1] was “inactive”. Further, the compound was called inactive in assay [3], in assay [4] and in [5].
On to `CC(C)(O)c1ccccc1CC[C@@H](SCC1(CC(=O)O)CC1)c1cccc(/C=C/c2ccc3ccc(Cl)cc3n2)c1`, for which the Potency in assay [9] was 13.3 µM (active). The Potency result in assay [2], in assay [6] and in assay [8] was “inactive” each time. In addition, the outcome in [3] and in assay [5] was inactive.
As to `CC(CCc1ccc2c(c1)OCO2)NN` (stereo unspecified), the Potency entry in assay [1], in [2], in [6], in [7] and in assay [8] was “inactive” in each case. Further, the compound was called inactive in assay [3] and in [5].
As for `CN(C)CCOC1=Cc2ccccc2Sc2ccc(Cl)cc21`, the Potency result in assay [1], in [2] and in assay [8] was “inactive” each time. The call in [3], in [4] and in assay [5] was inactive.
Take `Cc1oc(C)c(C(=O)Nc2ccccc2)c1C`: the Potency entry in assay [1], in assay [2] and in [6] was “inactive” throughout. Besides, in assay [7], the Potency is 27.3 µM (active). Also, the compound was called inactive in [3], in assay [4] and in [5].
In the case of `CCCCN(CCCC)C(=S)SSC(=S)N(CCCC)CCCC`, the Potency entry in assay [1], in assay [9] and in [8] was “inactive” each time. The result in assay [3] and in assay [5] was inactive.
For the compound `COCCOC`, the Potency result in assay [9], in [7] and in [8] was “inactive” throughout. In addition, the call in assay [3] and in assay [5] was inactive.
Regarding `COc1cc2c(N3CCN(C(=O)Nc4ccc(OC(C)C)cc4)CC3)ncnc2cc1OCCCN1CCCCC1`, the Potency in assay [9] was 5.31 µM (active); in assay [2], 29.8 µM (active); in [7] it was 26.6 µM (active). Moreover, the Potency result in assay [6] and in assay [8] was “inactive” each time. Moreover, the call in [3], in [4] and in [5] was inactive.
Turning to `CCNC(=O)N1CCN(CCCC(c2ccc(F)cc2)c2ccc(F)cc2)CC1`, the Potency result in assay [1], in assay [9], in assay [6] and in assay [8] was “inactive” in each case. Further, the outcome in assay [3], in assay [4] and in assay [5] was inactive.
As for `O=C(CS)OCCOC(=O)CS`, the Potency in assay [1] is 30.6 µM (active). The Potency result in assay [9] and in assay [2] was “inactive” each time. Besides, the compound was classed as inactive in [3], in [4] and in assay [5].
On to `COc1cc2ncnc(Nc3ccc(F)c(Cl)c3)c2cc1OCCCN1CCOCC1`, for which the Potency entry in assay [1] and in assay [8] was “inactive” in each case. Besides, the compound was classed as inactive in [3] and in assay [5].
As for `COc1cc2c(cc1OC)-c1cc(=Nc3c(C)cc(C)cc3C)n(C)c(=O)n1CC2`, in [1], the Potency result is “inactive”. For the same compound, the Potency in assay [9] and in assay [2] was 29.8 µM (active) in each case. In addition, the compound was classed as inactive in [3], in [4] and in assay [5].
On to `Nc1ccc(C(=O)OCCCOC(=O)c2ccc(N)cc2)cc1`, for which the Potency result in [9] and in assay [6] was “inactive” throughout. The Potency in assay [7] is 27.3 µM (active). The compound was classed as inactive in assay [3] and in assay [5].
`CC1C2CC(CC2C2CCCC(O)C2)C1(C)C` (stereo unspecified): the Potency result in [1] and in assay [2] was “inactive” in each case. Also, the outcome in assay [3], in [4] and in [5] was inactive.
As to `COC(=O)[C@@H]1CC2=CC(=O)CC[C@]2(C)[C@@]23O[C@@H]2C[C@@]2(C)[C@@H](CC[C@@]24CCC(=O)O4)[C@H]13`, the Potency entry in assay [1], in assay [2] and in [8] was “inactive” in each case. Further, the compound was classed as inactive in [3], in assay [4] and in [5].
